# Legend:
# Test in all cases: DAPPL (digital affinity profiling via proximity ligation, sequencing); 10 mM Tris-HCl pH 7.5, 50 mM NaCl, 1 mM DTT, 4% glycerol, room temperature, 30 min; GST-TFs on glutathione beads, 16-mer random dsDNA library, 0.1% formaldehyde crosslink after washing; high values mean tight binding
# FEV = molecular target: T1, FEV (Homo sapiens, UniProt Q99581 1-238); details: protein: recombinant; tags: N-terminal GST; dsDNA, one strand shown
# T1 sequence: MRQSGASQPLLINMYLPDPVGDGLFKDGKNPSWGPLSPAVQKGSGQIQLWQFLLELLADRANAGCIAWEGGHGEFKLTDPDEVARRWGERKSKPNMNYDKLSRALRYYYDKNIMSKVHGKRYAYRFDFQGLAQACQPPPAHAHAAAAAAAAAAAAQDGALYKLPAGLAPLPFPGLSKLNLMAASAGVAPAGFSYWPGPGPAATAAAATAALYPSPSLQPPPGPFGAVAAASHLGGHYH
# How it was run: (§1)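 Binding signal is each hexamer's read frequency for a factor divided by its frequency in the tag-only sample. The factors were GST-fused human transcription factors from yeast, captured on glutathione beads, DNA-barcoded and pooled with that sample. Pools were incubated with 200 nmole of a random double-stranded 16-mer DNA library in Tris/NaCl/DTT/glycerol buffer at room temperature for 30 min, then washed, crosslinked with 0.1% formaldehyde, proximity-ligated with BsaI/T4 ligase (1 h, 37 °C), PCR-amplified and sequenced on an Illumina NextSeq500.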
# ETV5 = ETV5 (Homo sapiens, UniProt P41161 1-510); details: protein: recombinant; tags: N-terminal GST; dsDNA, one strand shown
# Sequence of ETV5 (P41161 whole entry): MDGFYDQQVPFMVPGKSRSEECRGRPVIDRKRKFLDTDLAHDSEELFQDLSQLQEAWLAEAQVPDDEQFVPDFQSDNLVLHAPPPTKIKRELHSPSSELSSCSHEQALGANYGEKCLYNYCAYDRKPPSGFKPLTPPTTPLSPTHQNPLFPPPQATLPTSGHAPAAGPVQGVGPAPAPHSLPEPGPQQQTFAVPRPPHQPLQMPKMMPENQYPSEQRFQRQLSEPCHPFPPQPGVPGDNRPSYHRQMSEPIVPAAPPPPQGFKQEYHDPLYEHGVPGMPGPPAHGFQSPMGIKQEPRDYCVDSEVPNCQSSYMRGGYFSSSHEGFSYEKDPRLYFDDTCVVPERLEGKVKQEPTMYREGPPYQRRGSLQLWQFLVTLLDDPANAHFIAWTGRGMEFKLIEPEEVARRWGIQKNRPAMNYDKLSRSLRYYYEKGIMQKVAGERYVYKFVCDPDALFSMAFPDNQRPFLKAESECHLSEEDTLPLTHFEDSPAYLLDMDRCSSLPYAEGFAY
# How it was run: as §1
# HSF1 = HSF1 (Homo sapiens, UniProt Q00613 1-529); details: protein: recombinant; tags: N-terminal GST; chain copies: 3; dsDNA, one strand shown
# Sequence of HSF1 (Q00613 whole entry): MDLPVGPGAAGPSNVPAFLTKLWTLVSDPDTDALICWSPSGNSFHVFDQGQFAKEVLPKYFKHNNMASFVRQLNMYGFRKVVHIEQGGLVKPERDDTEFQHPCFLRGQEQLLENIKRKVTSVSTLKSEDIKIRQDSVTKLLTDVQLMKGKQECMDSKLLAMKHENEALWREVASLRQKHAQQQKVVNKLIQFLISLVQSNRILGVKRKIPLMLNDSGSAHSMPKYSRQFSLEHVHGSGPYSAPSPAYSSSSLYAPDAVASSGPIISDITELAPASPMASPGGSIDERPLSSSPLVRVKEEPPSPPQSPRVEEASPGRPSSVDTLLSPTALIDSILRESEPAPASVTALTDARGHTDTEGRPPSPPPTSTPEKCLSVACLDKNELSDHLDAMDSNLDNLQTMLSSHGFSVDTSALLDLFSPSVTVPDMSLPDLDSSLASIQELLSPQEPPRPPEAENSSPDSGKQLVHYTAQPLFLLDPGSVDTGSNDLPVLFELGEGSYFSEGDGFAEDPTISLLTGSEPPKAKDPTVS
# How it was run: as §1
# SPIC = molecular target: T2, SPIC (Homo sapiens, UniProt Q8N5J4 1-248); details: protein: recombinant; tags: N-terminal GST; dsDNA, one strand shown
# T2 sequence: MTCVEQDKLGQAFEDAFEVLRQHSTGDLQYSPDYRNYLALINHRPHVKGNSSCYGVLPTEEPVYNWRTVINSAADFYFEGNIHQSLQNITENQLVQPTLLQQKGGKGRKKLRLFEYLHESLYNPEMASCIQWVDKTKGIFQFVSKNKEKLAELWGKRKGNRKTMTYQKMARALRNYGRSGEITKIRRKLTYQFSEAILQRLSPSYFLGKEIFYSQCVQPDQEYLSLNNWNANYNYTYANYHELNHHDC
# How it was run: as §1
# ELF4 = ELF4 (Homo sapiens, UniProt Q99607 1-663); details: protein: recombinant; tags: N-terminal GST; dsDNA, one strand shown
# Sequence of ELF4 (Q99607 whole entry): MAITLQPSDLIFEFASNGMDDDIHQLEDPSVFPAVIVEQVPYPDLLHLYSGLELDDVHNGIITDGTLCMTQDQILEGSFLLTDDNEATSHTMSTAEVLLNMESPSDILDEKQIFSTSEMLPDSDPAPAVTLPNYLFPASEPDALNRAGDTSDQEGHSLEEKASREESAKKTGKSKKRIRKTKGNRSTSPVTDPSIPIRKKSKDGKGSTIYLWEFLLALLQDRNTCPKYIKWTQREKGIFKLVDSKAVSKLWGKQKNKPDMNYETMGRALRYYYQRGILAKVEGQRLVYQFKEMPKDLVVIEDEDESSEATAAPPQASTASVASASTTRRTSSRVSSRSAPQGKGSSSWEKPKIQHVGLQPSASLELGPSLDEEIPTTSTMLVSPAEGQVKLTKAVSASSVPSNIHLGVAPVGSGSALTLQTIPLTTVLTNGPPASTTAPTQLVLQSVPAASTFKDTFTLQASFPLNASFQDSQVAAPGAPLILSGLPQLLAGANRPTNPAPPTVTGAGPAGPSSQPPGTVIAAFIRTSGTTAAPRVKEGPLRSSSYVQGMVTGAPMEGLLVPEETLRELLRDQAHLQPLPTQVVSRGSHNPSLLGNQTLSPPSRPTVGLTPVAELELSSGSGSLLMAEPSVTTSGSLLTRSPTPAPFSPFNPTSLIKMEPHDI
# How it was run: as §1
# ELK4 = molecular target: T3, ELK4 (Homo sapiens, UniProt P28324-2 1-405); details: protein: recombinant; tags: N-terminal GST; dsDNA, one strand shown
# T3 sequence: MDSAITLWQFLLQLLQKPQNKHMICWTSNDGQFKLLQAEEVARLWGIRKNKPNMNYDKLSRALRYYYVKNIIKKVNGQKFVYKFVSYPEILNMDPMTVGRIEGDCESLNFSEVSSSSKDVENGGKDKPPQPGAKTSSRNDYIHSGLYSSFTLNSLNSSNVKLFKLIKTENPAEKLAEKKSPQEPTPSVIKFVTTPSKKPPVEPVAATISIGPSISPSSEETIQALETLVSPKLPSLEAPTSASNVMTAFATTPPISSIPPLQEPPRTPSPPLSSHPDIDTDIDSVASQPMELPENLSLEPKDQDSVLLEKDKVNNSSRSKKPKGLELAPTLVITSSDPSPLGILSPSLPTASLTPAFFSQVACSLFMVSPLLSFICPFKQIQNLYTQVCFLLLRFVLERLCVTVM
# How it was run: as §1
# ETV2 = molecular target: T4, ETV2 (Homo sapiens, UniProt O00321 1-342); details: protein: recombinant; tags: N-terminal GST; dsDNA, one strand shown
# T4 sequence: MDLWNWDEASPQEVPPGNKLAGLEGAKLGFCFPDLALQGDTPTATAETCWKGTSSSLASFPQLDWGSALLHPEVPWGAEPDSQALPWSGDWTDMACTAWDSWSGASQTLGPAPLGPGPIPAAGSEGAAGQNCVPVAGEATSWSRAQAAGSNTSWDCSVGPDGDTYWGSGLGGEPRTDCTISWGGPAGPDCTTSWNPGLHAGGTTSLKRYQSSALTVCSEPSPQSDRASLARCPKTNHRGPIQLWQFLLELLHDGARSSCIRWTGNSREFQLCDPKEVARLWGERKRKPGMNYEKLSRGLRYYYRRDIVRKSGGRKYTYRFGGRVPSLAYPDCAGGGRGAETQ
# How it was run: as §1
# ELF3 = molecular target: T5, ELF3 (Homo sapiens, UniProt P78545 1-371); details: protein: recombinant; tags: N-terminal GST; dsDNA, one strand shown
# T5 sequence: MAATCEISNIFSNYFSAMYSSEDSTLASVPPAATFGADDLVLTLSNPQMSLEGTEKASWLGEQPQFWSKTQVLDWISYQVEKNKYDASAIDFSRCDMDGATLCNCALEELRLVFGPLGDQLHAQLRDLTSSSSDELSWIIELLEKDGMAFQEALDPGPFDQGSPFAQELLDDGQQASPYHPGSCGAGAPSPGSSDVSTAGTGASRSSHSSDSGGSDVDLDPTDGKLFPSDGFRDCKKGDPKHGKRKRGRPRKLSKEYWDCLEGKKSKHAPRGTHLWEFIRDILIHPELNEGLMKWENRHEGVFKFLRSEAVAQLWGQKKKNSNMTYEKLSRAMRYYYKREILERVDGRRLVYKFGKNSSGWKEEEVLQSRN
# How it was run: as §1
# CRX = CRX (Homo sapiens, UniProt O43186 1-299); details: protein: recombinant; tags: N-terminal GST; dsDNA, one strand shown
# Sequence of CRX (O43186 whole entry): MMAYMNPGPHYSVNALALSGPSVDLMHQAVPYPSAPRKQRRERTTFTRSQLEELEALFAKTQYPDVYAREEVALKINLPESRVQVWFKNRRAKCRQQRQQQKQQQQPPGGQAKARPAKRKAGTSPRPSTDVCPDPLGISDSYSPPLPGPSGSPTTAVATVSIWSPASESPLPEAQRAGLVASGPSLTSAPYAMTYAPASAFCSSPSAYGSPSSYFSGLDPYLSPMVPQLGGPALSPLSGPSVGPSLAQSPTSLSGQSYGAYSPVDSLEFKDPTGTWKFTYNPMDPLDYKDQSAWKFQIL
# How it was run: as §1
# ETV1 = ETV1 (Homo sapiens, UniProt P50549 1-477); details: protein: recombinant; tags: N-terminal GST; dsDNA, one strand shown
# Sequence of ETV1 (P50549 whole entry): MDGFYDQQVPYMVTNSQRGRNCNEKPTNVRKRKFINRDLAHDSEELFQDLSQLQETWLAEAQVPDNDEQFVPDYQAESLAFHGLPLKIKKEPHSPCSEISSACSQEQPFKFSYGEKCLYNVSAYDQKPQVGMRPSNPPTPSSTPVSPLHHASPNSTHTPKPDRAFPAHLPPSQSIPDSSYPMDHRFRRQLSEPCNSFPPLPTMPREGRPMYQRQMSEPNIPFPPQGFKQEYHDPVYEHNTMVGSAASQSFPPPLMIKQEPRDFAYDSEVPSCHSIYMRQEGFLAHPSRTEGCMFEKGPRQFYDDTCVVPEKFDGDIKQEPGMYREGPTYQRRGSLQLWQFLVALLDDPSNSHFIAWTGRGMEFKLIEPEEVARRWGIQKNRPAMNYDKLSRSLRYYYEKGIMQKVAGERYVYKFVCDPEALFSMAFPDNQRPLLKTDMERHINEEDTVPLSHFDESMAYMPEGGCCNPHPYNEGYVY
# How it was run: as §1
# ERF = molecular target: T6, ERF (Homo sapiens, UniProt P50548 1-548); details: protein: recombinant; tags: N-terminal GST; dsDNA, one strand shown
# T6 sequence: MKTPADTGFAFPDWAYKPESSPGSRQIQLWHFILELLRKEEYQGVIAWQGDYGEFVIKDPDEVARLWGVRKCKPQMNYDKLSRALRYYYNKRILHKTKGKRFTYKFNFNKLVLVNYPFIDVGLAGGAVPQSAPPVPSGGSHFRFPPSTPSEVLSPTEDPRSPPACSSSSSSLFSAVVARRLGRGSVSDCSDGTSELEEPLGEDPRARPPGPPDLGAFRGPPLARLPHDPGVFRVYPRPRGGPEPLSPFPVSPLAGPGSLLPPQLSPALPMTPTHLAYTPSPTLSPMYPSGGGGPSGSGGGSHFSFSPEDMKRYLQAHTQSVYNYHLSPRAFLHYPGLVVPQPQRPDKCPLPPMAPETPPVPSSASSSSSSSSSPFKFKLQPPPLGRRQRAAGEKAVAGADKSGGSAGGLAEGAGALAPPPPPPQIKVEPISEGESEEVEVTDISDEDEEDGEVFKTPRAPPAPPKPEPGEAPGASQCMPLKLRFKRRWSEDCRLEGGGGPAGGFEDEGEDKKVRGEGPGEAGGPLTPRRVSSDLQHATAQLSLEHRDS
# How it was run: as §1
# ETV3L = molecular target: T7, ETV3L (Homo sapiens, UniProt Q6ZN32 1-361); details: protein: recombinant; tags: N-terminal GST; dsDNA, one strand shown
# T7 sequence: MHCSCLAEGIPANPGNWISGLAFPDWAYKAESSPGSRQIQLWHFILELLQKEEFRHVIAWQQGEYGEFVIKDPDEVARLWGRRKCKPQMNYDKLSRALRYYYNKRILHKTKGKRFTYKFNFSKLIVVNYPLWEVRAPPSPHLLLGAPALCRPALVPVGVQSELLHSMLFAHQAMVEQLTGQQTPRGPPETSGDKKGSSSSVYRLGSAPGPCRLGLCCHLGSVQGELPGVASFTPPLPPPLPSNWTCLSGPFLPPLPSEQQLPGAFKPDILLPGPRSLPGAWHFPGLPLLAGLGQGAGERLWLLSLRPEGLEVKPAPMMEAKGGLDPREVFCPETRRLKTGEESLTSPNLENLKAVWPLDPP
# How it was run: as §1
# ETS2 = molecular target: T8, ETS2 (Homo sapiens, UniProt P15036 1-469); details: protein: recombinant; tags: N-terminal GST; dsDNA, one strand shown
# T8 sequence: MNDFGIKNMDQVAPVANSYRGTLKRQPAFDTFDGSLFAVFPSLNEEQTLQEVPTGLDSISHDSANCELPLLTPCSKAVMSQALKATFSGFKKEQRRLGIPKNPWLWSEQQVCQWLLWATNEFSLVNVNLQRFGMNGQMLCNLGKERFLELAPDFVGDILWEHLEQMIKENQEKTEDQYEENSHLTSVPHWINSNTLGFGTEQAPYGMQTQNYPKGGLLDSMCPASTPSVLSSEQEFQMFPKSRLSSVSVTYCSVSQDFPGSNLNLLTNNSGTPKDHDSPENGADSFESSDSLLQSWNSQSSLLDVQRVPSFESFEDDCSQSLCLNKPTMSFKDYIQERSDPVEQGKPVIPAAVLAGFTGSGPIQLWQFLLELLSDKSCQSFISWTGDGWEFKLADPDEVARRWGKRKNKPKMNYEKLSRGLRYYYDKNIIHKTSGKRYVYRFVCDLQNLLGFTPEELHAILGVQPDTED
# How it was run: as §1
# SPDEF = molecular target: T9, SPDEF (Homo sapiens, UniProt O95238 1-335); details: protein: recombinant; tags: N-terminal GST; dsDNA, one strand shown
# T9 sequence: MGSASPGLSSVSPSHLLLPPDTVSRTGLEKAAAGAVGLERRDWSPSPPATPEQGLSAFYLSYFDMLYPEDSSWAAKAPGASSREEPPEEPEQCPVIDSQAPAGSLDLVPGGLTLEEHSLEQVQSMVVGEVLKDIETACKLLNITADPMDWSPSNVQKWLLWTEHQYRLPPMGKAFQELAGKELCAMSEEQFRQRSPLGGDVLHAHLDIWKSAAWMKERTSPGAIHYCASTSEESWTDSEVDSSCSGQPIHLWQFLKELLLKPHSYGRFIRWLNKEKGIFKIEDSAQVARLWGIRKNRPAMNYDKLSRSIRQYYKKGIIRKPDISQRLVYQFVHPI
# How it was run: as §1
# ETV7 = molecular target: T10, ETV7 (Homo sapiens, UniProt Q9Y603 1-341); details: protein: recombinant; tags: N-terminal GST; dsDNA, one strand shown
# T10 sequence: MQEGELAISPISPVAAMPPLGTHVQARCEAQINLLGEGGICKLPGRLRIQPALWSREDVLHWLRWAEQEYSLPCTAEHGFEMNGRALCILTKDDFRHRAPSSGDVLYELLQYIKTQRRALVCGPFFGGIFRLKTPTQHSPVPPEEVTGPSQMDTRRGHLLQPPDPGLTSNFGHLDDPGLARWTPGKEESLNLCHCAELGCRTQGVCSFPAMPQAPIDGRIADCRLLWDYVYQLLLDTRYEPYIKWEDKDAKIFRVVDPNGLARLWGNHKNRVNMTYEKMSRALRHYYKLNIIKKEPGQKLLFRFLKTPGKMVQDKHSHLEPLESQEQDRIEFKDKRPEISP
# How it was run: as §1
# ELF5 = molecular target: T11, ELF5 (Homo sapiens, UniProt Q9UKW6-2 1-255); details: protein: recombinant; tags: N-terminal GST; dsDNA, one strand shown
# T11 sequence: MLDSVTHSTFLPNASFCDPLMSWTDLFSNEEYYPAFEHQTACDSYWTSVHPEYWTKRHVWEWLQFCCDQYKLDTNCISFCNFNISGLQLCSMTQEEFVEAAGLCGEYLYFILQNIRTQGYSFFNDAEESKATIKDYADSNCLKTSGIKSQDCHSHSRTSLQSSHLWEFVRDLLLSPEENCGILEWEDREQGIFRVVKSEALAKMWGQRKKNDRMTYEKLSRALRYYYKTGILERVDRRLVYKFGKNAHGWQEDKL
# How it was run: as §1
# ETV3 = molecular target: T12, ETV3 (Homo sapiens, UniProt P41162-2 1-143); details: protein: recombinant; tags: N-terminal GST; dsDNA, one strand shown
# T12 sequence: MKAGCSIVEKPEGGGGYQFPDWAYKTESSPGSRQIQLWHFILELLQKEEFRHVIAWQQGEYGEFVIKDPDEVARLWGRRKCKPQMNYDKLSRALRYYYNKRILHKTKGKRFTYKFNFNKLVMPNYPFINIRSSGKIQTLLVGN
# How it was run: as §1
# ETV6 = ETV6 (Homo sapiens, UniProt P41212 1-452); details: protein: recombinant; tags: N-terminal GST; dsDNA, one strand shown
# Sequence of ETV6 (P41212 whole entry): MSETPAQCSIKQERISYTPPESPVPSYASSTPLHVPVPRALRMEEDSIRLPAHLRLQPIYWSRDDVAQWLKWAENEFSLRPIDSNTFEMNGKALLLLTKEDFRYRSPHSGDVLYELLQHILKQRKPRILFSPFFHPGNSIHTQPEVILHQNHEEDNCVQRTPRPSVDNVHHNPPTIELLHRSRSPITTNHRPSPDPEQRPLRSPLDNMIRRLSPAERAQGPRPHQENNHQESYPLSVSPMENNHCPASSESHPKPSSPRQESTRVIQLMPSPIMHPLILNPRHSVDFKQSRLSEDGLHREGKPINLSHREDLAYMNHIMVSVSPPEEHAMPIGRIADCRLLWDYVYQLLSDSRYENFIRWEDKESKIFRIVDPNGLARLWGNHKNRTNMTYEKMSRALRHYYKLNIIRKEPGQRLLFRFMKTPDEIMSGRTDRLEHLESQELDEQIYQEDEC
# How it was run: as §1
sequence,measurement,setting,value
AAACTA,binding signal,FEV,"1.29 fold enrichment (6-mer frequency, TF over GST control)"
same,binding signal,ETV5,"1.3 fold enrichment (6-mer frequency, TF over GST control)"
same,binding signal,HSF1,"1.31 fold enrichment (6-mer frequency, TF over GST control)"
same,binding signal,SPIC,"1.18 fold enrichment (6-mer frequency, TF over GST control)"
same,binding signal,ELF4,"1.33 fold enrichment (6-mer frequency, TF over GST control)"
same,binding signal,ELK4,"1.22 fold enrichment (6-mer frequency, TF over GST control)"
same,binding signal,ETV2,"1.29 fold enrichment (6-mer frequency, TF over GST control)"
same,binding signal,ELF3,"1.09 fold enrichment (6-mer frequency, TF over GST control)"
same,binding signal,CRX,"1.35 fold enrichment (6-mer frequency, TF over GST control)"
same,binding signal,ETV1,"1.36 fold enrichment (6-mer frequency, TF over GST control)"
same,binding signal,ERF,"1.29 fold enrichment (6-mer frequency, TF over GST control)"
same,binding signal,ETV3L,"1.27 fold enrichment (6-mer frequency, TF over GST control)"
same,binding signal,ETS2,"1.35 fold enrichment (6-mer frequency, TF over GST control)"
same,binding signal,SPDEF,"1.29 fold enrichment (6-mer frequency, TF over GST control)"
same,binding signal,ETV7,"1.31 fold enrichment (6-mer frequency, TF over GST control)"
same,binding signal,ELF5,"1.32 fold enrichment (6-mer frequency, TF over GST control)"
same,binding signal,ETV3,"1.24 fold enrichment (6-mer frequency, TF over GST control)"
same,binding signal,ETV6,"1.25 fold enrichment (6-mer frequency, TF over GST control)"
